Shown is part of a subset that was picked to be rich in hits.
TDP1 cell CPT = growth inhibition of DT40 Tdp1-/-;hTDP1 cells with camptothecin (screen for TDP1 inhibitors); Potency, µM (highest dose often 46.2 µM), for inactives: at the highest dose activity change, negative = growth inhibition, hits mostly inhibitors; hit rate 12% among 420,000; chicken DT40 Tdp1-/-;hTDP1 cells + 20 nM CPT, ATP luminescence, 48 h; further: potency means the concentration at half of the fitted maximal effect; nearly all actives have a fitted effect of over 55% in size
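Chicken DT40 Tdp1-/- cells complemented with human TDP1, 400 cells/well, exposed to compounds plus 20 nM camptothecin for at least 48 h at 37 C; viability read as ATP content by CellTiter-Glo luminescence.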
ALOX12 inh = inhibitors of human 12S-lipoxygenase ALOX12; purified 12hLO, xylenol orange hydroperoxide absorbance; Potency, µM (top dose mostly 108 µM), for inactives: top-dose activity change, negative = inhibition, actives largely listed as inhibitors; hit rate 1.1% among 580,000; AID 1671190; further: potency means the concentration at half of the fitted maximal effect
Target sequence (P18054 whole entry, looked up): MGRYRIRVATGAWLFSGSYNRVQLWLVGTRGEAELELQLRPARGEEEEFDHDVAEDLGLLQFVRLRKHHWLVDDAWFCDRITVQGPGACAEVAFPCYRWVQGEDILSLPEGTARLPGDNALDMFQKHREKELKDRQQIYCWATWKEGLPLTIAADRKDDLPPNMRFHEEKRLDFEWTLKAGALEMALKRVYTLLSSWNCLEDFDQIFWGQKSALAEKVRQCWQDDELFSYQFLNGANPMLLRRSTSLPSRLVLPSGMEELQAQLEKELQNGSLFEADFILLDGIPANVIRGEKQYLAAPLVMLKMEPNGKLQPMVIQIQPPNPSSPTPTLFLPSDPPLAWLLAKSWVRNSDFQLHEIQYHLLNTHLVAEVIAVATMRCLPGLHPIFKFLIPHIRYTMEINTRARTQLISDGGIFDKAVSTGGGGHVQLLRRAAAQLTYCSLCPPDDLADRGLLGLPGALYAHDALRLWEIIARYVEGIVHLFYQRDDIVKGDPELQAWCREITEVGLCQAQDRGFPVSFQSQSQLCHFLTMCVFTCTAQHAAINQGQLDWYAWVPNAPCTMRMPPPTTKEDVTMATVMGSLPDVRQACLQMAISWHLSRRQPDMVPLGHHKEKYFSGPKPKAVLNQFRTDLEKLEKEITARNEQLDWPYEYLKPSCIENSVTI
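Purified human 12hLO at 150 nM in 25 mM Hepes, 0.01% Triton X-100, pH 7.0, preincubated 15 min at room temperature with compound. Reaction started with 40 uM arachidonic acid, 30 min at room temperature. Hydroperoxide measured by Fe-xylenol orange, 573/405 nm absorbance ratio.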
HT1080 IDH1KD tx = toxicity to HT-1080 IDH1 knockdown cells (counter line). HT-1080 IDH1 knockdown viability, ATP luminescence, 48 h. Potency, µM (doses to about 46.1 µM), for inactives: top-dose activity, negative = toxicity, usual class: cytotoxic. hit rate 2% among 360,000. AID 686971;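 further: potency means the concentration at half of the fitted maximal effect; 0% = DMSO wells and -100% = cell-free medium wells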
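Knockdown cells (IDH1KD HT-1080) received compounds 2 h after plating at 750 cells/well and were kept 48 h at 37 °C in 5% FBS RPMI. A CellTiter-Glo luminescence read gave % activity for curve fitting.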
IL1B secr inh = blocks inflammasome-driven IL-1 beta release. THP-1 LPS/ATP IL-1B secretion, AlphaLISA, 16 h; hits give low values. activity change, % at 57.5 µM. hit rate 4.7% among 360,000; in the data active means activity change below about -50%; inconclusive means mostly about -30% to -49%
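Secreted IL-1B measured by AlphaLISA bead assay after 16 h compound exposure of THP-1 cells; compounds (final up to 57.5 uM) added 1 h before LPS (250 ng/mL) and ATP (1.25 mM) stimulation; lower signal means less secretion.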
HT1080-NT tox = kills 2HG-producing HT-1080-NT fibrosarcoma cells; Potency, µM (titrated, usually from 46.1 µM), inactives show at the top dose activity, negative = less viability, usual class: cytotoxic; HT-1080-NT fibrosarcoma viability, CellTiter-Glo ATP luminescence, 48 h; hit rate 1.6% among 360,000;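 further: NT is the 2HG producing partner of a matched IDH1 knockdown line; potency means the concentration at half of the fitted maximal effect; 0% = DMSO-treated cells and -100% = media-only wells without cells; nearly all actives have a fitted effect of over 55% in size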
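Compounds were tested in concentration-response format on HT-1080-NT cells for 48 hours at 37 degrees C. Cell viability came from CellTiter-Glo luminescence; curves were classified by r2, response magnitude and activity.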
TDP1 cell noCPT = qHTS for Inhibitors of human tyrosyl-DNA phosphodiesterase 1 (TDP1): qHTS in cells in absence of CPT. DT40 Tdp1-/- hTDP1 cells, no CPT, ATP luminescence, 48 h. Potency, µM (doses to about 46.2 µM), for inactives: at the highest dose activity change, negative = growth inhibition, usual class: inhibitors. hit rate 15% among 420,000; further: potency means the concentration at half of the fitted maximal effect; nearly all actives have a fitted effect of over 55% in size
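Chicken DT40 Tdp1-/- cells stably complemented with human TDP1 were seeded at 400 cells/well with DMSO in place of 20 nM camptothecin. After compound pinning, cells grew at least 48 hr at 37 °C; viability read by CellTiter-Glo luminescence.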
* hit, by the source's call; u = inconclusive; x = no result given; [ ] = remark or other dose. Unless noted, the call rests on the fitted dose curve; in most records, active means well fitted curve in the direction sought with a large enough effect; inconclusive means small, poorly fitted or top-dose-only effect, or another doubt; inactive means no such curve, though single readings can be large; an effect the other way counts as inactive or inconclusive. Unless noted, on the % scale 0 is the no-effect control and ±100 the full control effect.

SMILES | TDP1 cell CPT | ALOX12 inh | HT1080 IDH1KD tx | IL1B secr inh | HT1080-NT tox | TDP1 cell noCPT
COc1ccccc1C1CCN(C(=O)c2cnn(-c3ccccc3)c2C)CC1 | 21µM* | u | -7% | -7 | -1% | 15µM*
O=C(C[n+]1ccccc1)N/N=C/c1cc(Br)cc(Br)c1O | 8% | x | u | 85 | u | 5%
O=C1c2ccccc2NC(c2ccccc2O)N1Cc1ccco1 (stereo not drawn) | u | x | x | x | x | 16µM*
Cn1cc([C@@H](NC(=O)c2scc3c2CCCC3)C2CC(O)C2)cn1 (stereo partly drawn) | x | 48% | x | x | x | x
COc1ccc(S[C@]2(c3nc(C)no3)CC(=O)N(c3ccc(OC)cc3)[C@@H]2c2ccc(OC)cc2)cc1 | x | 14µM* | x | x | x | x
CC(C)(C)c1cc(CSC(=S)NC2CCS(=O)(=O)C2)c(Br)c(C(C)(C)C)c1 (stereo not drawn) | 6.5µM* | 26% | u | -58* | u | 12µM*
CCOc1cc(-c2sc(Nc3ccc(CC)cc3)n[n+]2-c2ccccc2)ccc1OC | 16µM* | u | -1% | 2 | -10% | 18µM*
O=S(=O)(c1ccc2c(c1)CCCC2)N1CCCC(Cn2cnc3cccnc32)C1 (stereo not drawn) | x | 28% | x | x | x | x
Cc1nnc(NC(=O)CSc2nc(CC(C)C)nc3c2c(=O)n(C)c(=O)n3C)s1 | 16µM* | -3% | 7% | 15 | 2% | 10µM*
Oc1[nH]c2ccccc2c1N=Nc1ccc(C(F)(F)F)cn1 | 2% | 0% | -15% | 29 | -4% | -7%
CN1CCC[C@H]1CCNC(=O)c1c(-c2ccsc2)sc2ccccc12 | -2% | 7% | -21% | -21 | -20% | 1%
CC1(C)CC(NC(=O)C2CCC(CNC(=O)CNC(=O)c3ccccc3)CC2)CC(C)(C)N1 (stereo not drawn) | x | 3% | x | x | x | x
CC(Sc1nnc2c(Cl)cc(C(F)(F)F)cn12)C(=O)c1ccccc1 (stereo not drawn) | x | -4% | x | x | x | x
CCOc1ccc(C2SCC(=O)N2c2c(C)n(C)n(-c3ccccc3)c2=O)cc1 (stereo not drawn) | 7% | 0% | 6% | -2 | 5% | -2%
CCn1c(=O)n(CC)c2cc(N3CCCC3)c(NC(=O)c3ccccc3)cc21 | 21µM* | 6% | -16% | u | -8% | 9.2µM*
COc1ccccc1NC(=O)Cn1c(=O)n(CCc2c[nH]c3ccccc23)c(=O)c2cccnc21 | u | 11%[57.4 µM] | 3% | -10 | 4% | -62%
O=C(Nc1ccc(Br)cc1)C1CC2CCC1C2 (stereo not drawn) | x | 0% | x | x | x | x
CCOC(=O)C1(CCc2ccccc2)CCN(C(=O)c2occc2C)CC1 | u | u | 3% | -12 | 6% | 15µM*
CC(C)(C)CC(=O)Nc1ccc([C@@H](O)[C@H]2COCC(=O)N2Cc2ccccc2F)cc1 | x | -29%[176 µM] | x | x | x | x
COc1ccc(Cc2nc3ccc(C(=O)N4CCCC4)cc3o2)cc1 | -15% | 0% | -1% | 43 | -3% | -8%
O=C(c1cc(F)cc(F)c1)N1CC(c2nnc(-c3ccncc3)o2)C2(CCOCC2)C1 (stereo not drawn) | x | 73% | x | x | x | x
Cc1cccc(C)c1OCC(=O)NCc1nnc(SCC(=O)NC2CCCCC2C)n1C (stereo not drawn) | -20% | 7.1µM* | 12% | 5 | 5% | -8%
O=C1C[C@@H]2CCN(C(=O)c3ccccc3)C[C@@H]2CCN1CCc1cnc[nH]1 | x | 10%[176 µM] | x | x | x | x
CNC(=S)NNC(=O)c1csc(C)c1C | x | 8% | x | x | x | x
COc1ccc(CN2CC(=O)N(c3cccc(Cl)c3)C2=S)cc1OC | -77% | -15% | -18% | -8 | -6% | 15µM*
SMILES | TDP1 cell CPT | ALOX12 inh | HT1080 IDH1KD tx | IL1B secr inh | HT1080-NT tox | TDP1 cell noCPT
O=[S@]1Oc2ccccc2-c2ccccc21 | u | u | -12% | u | 2% | 13µM*
CCOc1ccccc1C(=O)NN1C(=O)CCC1=O | u | -5% | 8% | 54 | 0% | 18µM*
CC(C)C(=O)N(Cc1ccccc1)Cc1cc2ccccc2[nH]c1=O | x | -6% | x | x | x | x
Cc1ccc(NCC(=O)N=Nc2c(O)[nH]c3ccc([N+](=O)[O-])cc23)cc1 | u | 0% | u | 67 | u | 23µM*
CC1=C(C(=O)Nc2cccc(C(=O)N3CCN(c4cccc(C(F)(F)F)c4)CC3)c2)SCCO1 | 15µM* | -9% | u | -61* | u | 26µM*
O=C(Nc1ncc(Cc2cccc(Cl)c2)s1)c1cccs1 | u | 8% | u | -25 | u | u
Cc1cccc(NC(=O)c2cnn3ccccc23)c1C | 1.6µM* | -13% | u | -53* | -21% | 2.1µM*
Cc1ccc(C(c2nnnn2C(C)(C)C)N(Cc2ccco2)Cc2cccs2)cc1 (stereo not drawn) | u | 4% | -15% | -3 | -7% | u
OC[C@@H]1CN(Cc2cccc(F)c2)C[C@H]1c1nc(-c2ccncc2)no1 | x | 42% | x | x | x | x
O=C([C@H]1C[C@H](Oc2ccccc2)CN1C(=O)C1CCC1)N1CCOCC1 | x | 28% | x | x | x | x
O=C(Cc1cccs1)Nc1nnc(Cc2ccccc2)s1 | u | 45µM* | 3%[9.24 µM] | 42 | -13% | u
Cc1noc(C)c1[S+](=O)([O-])N(C)Cc1ccc(-c2ccccc2)cc1 | x | 19% | x | x | x | x
COc1ccc(-c2ccc3c(c2)S(=O)(=O)c2cccc(C(=O)NC4CC4)c2C3=O)cc1OC | u | -3% | -19% | -2 | 6% | -27%
O=C1NC[C@@H](CCCCN2C[C@H](Cc3ccccc3)N(CC3CCCCC3)C(=O)C2=O)N(CC2CCCCC2)C1=O | -15% | 62% | u | -27 | u | -20%
O=C(CC(c1ccccc1)C1CCCCC1=O)c1ccccc1 (stereo not drawn) | 18µM* | -7% | 13% | 12 | -1% | 16µM*
COc1cc(/C=N/NC(=O)c2cc(-c3cccc(OC(C)C)c3)nc3ccccc23)ccc1O | u | 20% | u | 14 | u | 2.1µM*
COC(=O)C1=C/C=C\CN(C(c2ccccc2)c2ccccc2)/C=C\1C(=O)OC | u | u | -6% | 13 | -9% | 21µM*
COc1ccc(C2=NN(C(=O)c3ccccc3)C(c3ccccc3)C2)cc1 (stereo not drawn) | x | 38% | x | x | x | x
CC(C)(C)SCCNC(=O)c1ccc(Cl)c([N+](=O)[O-])c1 | u | -20% | 18% | u | 14% | 16µM*
COc1ccc(-c2noc(N3CCN(c4cccc(Cl)c4)CC3)n2)cc1OC | u | -10% | x | x | x | 8.2µM*
NC(=O)C1CCN([C@H]2[C@@H]3OC[C@@H](O3)[C@@H](NCc3ccc(F)cc3)[C@@H]2O)CC1 | x | 22%[176 µM] | x | x | x | x
CCCCOC(=O)c1ccc(Nc2nc3ccc(C)cc3n3cnnc23)cc1 | -1% | -7% | x | x | x | -22%
CCCCCCCCN1C(=O)[C@H](CC(=O)NCc2cccs2)C[C@@]2(C(=O)OCC)CCCC=C12 | u | -19% | u | -62* | u | 16µM*
CCc1ccc2nc(N3CCC(C(=O)O)CC3)sc2c1 | 5% | 0% | x | x | x | -19%

Screens from PubChem BioAssay.
